Molecules are shown by their SMILES. Hit rate of the full screen: of about 320,000 compounds, about 1,300 (0.41%) were called active. Another 3% or so got no clear call; they are omitted. No rule for the calls is given here. A selection follows. Results with a measured potency or affinity are listed apart.

This assay can be described thus: growth inhibition of non-replicating M. tuberculosis (AID 488890).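 Also: plate controls were DMSO cells for no effect and high antibiotic wells for full effect.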 The following applies: Mycobacterium tuberculosis non-replicating, at 25 µM, stronger effect = higher value.
On to `CCN(Cc1ccccc1)c1ccc(/C=N/N2CCOCC2)cc1`, for which the inhibition was 12.8%.

On to `NC(N)=N/N=C/c1ccccc1`, for which the inhibition amounted to 13.1%.

Take `O=C1c2ccccc2NC(c2ccco2)N1NS(=O)(=O)c1ccccc1` (centres undefined): the inhibition came to 1.96%.

In the case of `O=[N+]([O-])c1ccc(Oc2ccc(-c3nnco3)cc2)c(Cl)c1`, the inhibition is -9.83%.

For the compound `O=C(CCc1nc(-c2ccccc2Cl)no1)NCc1ccco1`, the inhibition was found to be 43.2%.

In the case of `O=[N+]([O-])c1ccc(NCCO)c2ncccc12`, the inhibition is 9.39%.

As for `CCNCCNc1ccc([N+](=O)[O-])c2cccnc12`, the inhibition is 79.3%.

Consider `O=C(CCSc1nnc(-c2ccc(O)cc2)o1)N1CCOCC1`, for which the inhibition was 70.5%.

As for `O=C(CCSc1ccccc1)N1CCN(c2ccccc2)CC1`, the inhibition came to 10.9%.

Consider `O=C(CCSc1nnc(-c2ccco2)o1)N1CCOCC1`, for which the inhibition was found to be 75.9%.

As to `O=C(CCSc1ccccc1)N1CCOCC1`, the inhibition came to 14.3%.

Turning to `Cc1cc(OCC(=O)N[C@@H](Cc2c[nH]c3ccccc23)C(=O)O)c2c(C)c(C)c(=O)oc2c1`, the inhibition amounted to 5.84%.

On to `O=C(CN1C(=O)C(=O)c2ccccc21)c1ccccc1`, for which the inhibition is 27%.

Take `COc1ccc(-n2c(-c3ccccc3)cc3c2CCCC3=O)cc1`: the inhibition was found to be 17.2%.

Regarding `CCCCCCNc1nc(OC)nc(N2CC3CC(C2)c2cccc(=O)n2C3)n1` (centres undefined), the inhibition was 3.85%.

As for `COc1ccc(-c2ccc(OC)cc2)cc1`, the inhibition came to 10.9%.

As to `COc1ccc(O)cc1`, the inhibition was -8.51%.

On to `COC(=O)c1ccc(COc2ccc(/C=N/O)cc2)o1`, for which the inhibition was found to be 29.5%.

On to `CCc1ccc(OCc2ccc(C(=O)OC)o2)cc1`, for which the inhibition was found to be 72.2%.

In the case of `COc1ccc(-n2cnc3cc(C(=O)N4CCOCC4)ccc32)cc1`, the inhibition was -8.02%.

For `O=C(NC(Cc1ccccc1)C(=O)O)NC12CC3CC(CC(C3)C1)C2` (centres undefined), the inhibition is -6.43%.

As for `CCN(CC)CCn1c(=S)[nH]c2cc(C(=O)NCc3ccccc3Cl)ccc2c1=O`, the inhibition amounted to 35%.

Turning to `Cc1ccc(C2C(C#N)=C(N)Oc3n[nH]c(-c4cccnc4)c32)o1` (centres undefined), the inhibition is -0.74%.

With `N#CC1=C(N)Oc2n[nH]c(-c3ccccc3)c2C1c1cccnc1` (centres undefined), the inhibition was 9.98%.

For `O=C(OCC(=O)c1cccc2ccccc12)c1ccc(CO)cc1`, the inhibition is 60%.

For the compound `CCCN(CCC)c1nc2ccccc2n2c(C)nnc12`, the inhibition amounted to 17.5%.

As for `O=C(N/N=C\c1c(O)ccc2ccccc12)c1ccc(Cn2cccn2)o1`, the inhibition is -4.74%.

With `O=C(N/N=C\c1c(O)ccc2ccccc12)c1ccc(O)cc1`, the inhibition is 27.8%.

Turning to `CSc1cccc(CN2CCC(Oc3ccc(C(=O)N4CCCCC4)cc3)CC2)c1`, the inhibition was 64.2%.

As to `CCOC(=O)c1c(NC(=O)CSc2nc3cc(Cl)ccc3s2)sc(C(C)=O)c1C`, the inhibition is 2.44%.

`Cc1ccc(/C=N/NC(=O)c2nnn(-c3nonc3N)c2CN(C)C)o1`: the inhibition is -3.62%.

Turning to `NC(=O)COc1c(-c2ccc(Br)o2)oc2ccccc2c1=O`, the inhibition was -1.98%.

With `O=C(Oc1c(-c2ccccc2)oc2ccccc2c1=O)c1ccccc1`, the inhibition is 26.1%.

For `N#Cc1c(OCC(=O)c2ccccc2)nc2c(c1-c1ccco1)CCc1ccccc1-2`, the inhibition is -14.7%.

`NC(=O)Cc1nc(-c2ccc(F)cc2)cs1`: the inhibition stood at 8.71%.

Turning to `O=C(CNc1cccc2ccccc12)c1ccc([N+](=O)[O-])cc1`, the inhibition came to 73.1%.

As to `Cc1ccc(NCC(=O)c2ccc([N+](=O)[O-])cc2)cc1`, the inhibition came out at 68%.

In the case of `O=C(NC(=S)Nc1cccc(F)c1)c1cccc([N+](=O)[O-])c1`, the inhibition was 74%.

Take `Cc1ccc(C(=O)CNc2cccc([N+](=O)[O-])c2)cc1`: the inhibition is 11.3%.

`CCOC(=O)C1=C(C)N(CCCC(=O)O)C(=O)NC1c1ccccc1Cl` (centres undefined): the inhibition came out at 0.44%.

As for `CCOC(=O)C(C)/C(C)=N\Nc1ccc([N+](=O)[O-])cc1[N+](=O)[O-]` (centres undefined), the inhibition is -5.18%.

Consider `CCCC1CC(c2csc(N)n2)CCO1` (centres undefined), for which the inhibition was -0.79%.

Turning to `COc1ccc(OC)c(/C=C/C(=O)Oc2ccc(C(C)=O)cc2)c1`, the inhibition came to 64.2%.

For the compound `O=C(Cn1c(SCC(=O)N2CCCc3ccccc32)nc2ccccc21)N1CCCC1`, the inhibition is -11.8%.

In the case of `O=C(NNC(=O)c1ccc(Br)cc1)c1ccncc1`, the inhibition amounted to 41.7%.

With `O=C(NNC(=O)C1CCC1)c1ccc(Br)cc1`, the inhibition stood at 3.14%.

For the compound `C/C(NC1CCCCC1)=C(/C#N)C(=O)NCCN1CCOCC1`, the inhibition came to 1.64%.

For `O=[N+]([O-])c1cnc(Nc2ccccc2)nc1Nc1ccccc1`, the inhibition was determined as 0.51%.

`CC(=O)OCC(=O)Nc1ccc([N+](=O)[O-])cc1Cl`: the inhibition is -21.2%.

As to `Cc1cc(O)c(NC(=O)c2cc([N+](=O)[O-])ccc2Cl)cc1C`, the inhibition came out at 32.1%.

As to `CN(C)C(=O)Oc1ccc2ccccc2c1Cl`, the inhibition amounted to 5.7%.

In the case of `O=C(CSc1ccccc1F)NCCN1C(=O)CSC1=O`, the inhibition is -0.52%.

On to `O=C(O)CN1C(c2ccccc2)=Nc2ccc(Br)cc2C1c1ccccc1` (centres undefined), for which the inhibition is -0.36%.

For `O=C(O)c1cc2c(ccc3ccccc32)oc1=O`, the inhibition is -4.26%.

As to `CCOC(=O)c1cc2c(ccc3ccccc32)oc1=O`, the inhibition amounted to 74.5%.

As for `Cc1cccc(OCC(=O)NCC(C)(C)N2CCOCC2)c1`, the inhibition turned out to be 5.72%.

Consider `CCOC(=O)N1CCC(c2[nH][nH]c(=O)c2C)CC1`, for which the inhibition was -7.47%.

As for `CCCCn1c(=O)c(CCC(=O)OCC(=O)NC(C)c2ccccc2)nc2ccccc21` (centres undefined), the inhibition is 55.8%.

Regarding `Cc1cccc(-n2c(/C=C/c3ccc([N+](=O)[O-])o3)nc3ccccc3c2=O)c1`, the inhibition was 28.4%.

With `Cn1c(/C=C/c2ccccc2[N+](=O)[O-])nc2ccccc2c1=O`, the inhibition was -6.23%.

As to `Cc1cc(=O)oc(C)c1C(=O)OCC(=O)c1ccc(Cl)cc1`, the inhibition stood at 72.7%.

`O=C(NCCCN1CCOCC1)c1cc2ccccc2o1`: the inhibition was -15.4%.

For the compound `Cc1ccc(C2=C(O)c3ccccc3C(=O)C2=O)cc1`, the inhibition turned out to be 71.2%.

For `O=C1C(c2ccncc2)=C(O)c2ccccc21`, the inhibition is 26.2%.

On to `Cc1cccc(NC(=S)N2CCN(c3cc(C)ccc3C)CC2)c1`, for which the inhibition is -5.31%.

As for `O=c1[nH]c2ccccc2nc1-c1ccccc1`, the inhibition was -4.14%.

Consider `O=c1[nH]c2ccccc2nc1-c1ccc(Cl)cc1`, for which the inhibition was -0.23%.

Consider `CN(C)CC/C=C1/c2ccccc2Sc2ccc(Cl)cc21`, for which the inhibition turned out to be 75.6%.

For the compound `CN(C)CC/C=C1/c2cc(F)ccc2Sc2ccc(Cl)cc21`, the inhibition is 79.7%.

On to `Cc1ccc(OCC(=O)N/N=C2/SCC(=O)N2Cc2ccccc2)cc1`, for which the inhibition amounted to 29.3%.

With `CC(CN1CCN(C/C=C/c2ccccc2)CC1)c1ccccc1` (centres undefined), the inhibition is 2.29%.

For `COC(CNC(=O)c1coc2nc3ccccc3nc12)OC`, the inhibition was found to be 5.54%.

As for `COC(CNC(=O)c1cccnc1)OC`, the inhibition is -3.72%.

Consider `COc1ccc(Cl)cc1NC(=O)CN(C)C(=O)C12CC3CC(CC(Cl)(C3)C1)C2`, for which the inhibition was determined as 41.4%.

`COc1cccc(NC(=O)CCC(=O)NCc2ccco2)c1`: the inhibition is -7.17%.

In the case of `CCOc1ccc(C(=O)NCc2cccs2)cc1`, the inhibition amounted to 44.9%.

Regarding `CC(=O)Nc1cccc2c1C(=O)N(c1ccc(OC(C)=O)cc1)C2=O`, the inhibition was 19%.

Turning to `O=C1c2ccccc2C(=O)N1c1ccc(Cl)cn1`, the inhibition came to 7.35%.

In the case of `O=C1c2ccccc2C(=O)N1c1cc([N+](=O)[O-])ccn1`, the inhibition was found to be 4.94%.

Turning to `Cc1ccc(C(=O)O)cc1N1C(=O)c2cccc3c([N+](=O)[O-])ccc(c23)C1=O`, the inhibition was 3.01%.

Take `O=C1c2ccc([N+](=O)[O-])cc2C(=O)N1c1ccc(Cl)cn1`: the inhibition was -16.1%.

Regarding `O=C1c2cccc3c([N+](=O)[O-])ccc(c23)C(=O)N1CCc1ccccn1`, the inhibition is 33.7%.

In the case of `Cc1ccc(N2C(=O)c3cccc4c([N+](=O)[O-])ccc(c34)C2=O)c2cccnc12`, the inhibition was found to be 7.23%.

Regarding `O=C1c2cccc3cccc(c23)C(=O)N1c1ccccn1`, the inhibition was -12.3%.

Broadly, the inhibition is the relative decrease from the control value, in per cent.

The values are drawn from PubChem BioAssay AID488890 (Southern Research Specialized Biocontainment Screening …, 2010).
